Laboratory results: article PMC5540273 (PLoS ONE, 2017)

Tests used:
Conditions in all cases: concentration: 1 μM, replicates: in singlicate; n = 1
YANK2 = tested on: T1, YANK2
T1 construct: gene STK32B

YANK3 = tested on: T2, YANK3
T2 construct: gene STK32C

YES = tested on: T3, YES
T3 construct: gene YES1

YSK1 = tested on: T4, YSK1
T4 construct: gene STK25

YSK4 = tested on: T5, YSK4
T5 construct: gene MAP3K19

ZAK = tested on: ZAK
ZAP70 = tested on: ZAP70
p38-alpha = tested on: T6, p38-alpha
T6 construct: gene MAPK14

p38-beta = tested on: T7, p38-beta
T7 construct: gene MAPK11

p38-delta = tested on: p38-delta
p38-gamma = tested on: T8, p38-gamma
T8 construct: gene MAPK12
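Note: KINOMEscan kinase panel screen.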

Structure (SMILES)	%Inh (YANK2)	%Inh (YANK3)	%Inh (YES)	%Inh (YSK1)	%Inh (YSK4)	%Inh (ZAK)	%Inh (ZAP70)	%Inh (p38-alpha)	%Inh (p38-beta)	%Inh (p38-delta)	%Inh (p38-gamma)
O=c1cc(N2CCOCC2)nc2n(Cc3ccccc3F)ccn12 [GSK2297428]	0%	0%	0%	0%	33%	0%	0%	5%	0%	26%	0%
NS(=O)(=O)c1cccc(N/C=C2\C(=O)Nc3ccc(S(=O)(=O)Cc4c(Cl)cccc4Cl)cc32)c1 [GSK398099]	0%	12%	22%	0%	39%	4%	20%	0%	0%	27%	7%
O=C(Nc1n[nH]c2nc(-c3cccs3)c(Br)cc12)C1CCCC1 [SB-743341]	15%	65%	0%	0%	0%	19%	0%	13%	24%	24%	13%
c1ccc(-c2ccnc3[nH]ccc23)cc1 [SB-693578]	0%	8%	14%	1%	93.5%	25%	55%	3%	0%	39%	0%
Cc1cnc(N)c(/C=C/c2cncc(C(=O)NCCc3ccc(Cl)cc3Cl)c2)c1.Cl [GSK190937]	0%	26%	20%	4%	27%	16%	0%	29%	0%	25%	52%
O=C(Nc1n[nH]c2cc(-c3ccsc3)ccc12)C1CC1 [SB-732932]	0%	20%	12%	5%	94.7%	5%	0%	16%	8%	0%	28%
CCc1ccc(-c2ccc3c(c2)-c2n[nH]cc2S(=O)(=O)N3C)cc1	0%	0%	0%	0%	0%	5%	3%	0%	0%	0%	0%
Nc1cccc(-c2ccc3c(N)n[nH]c3c2)n1 [GSK2192730]	0%	0%	0%	26%	83%	10%	3%	8%	0%	22%	0%
Cn1cnc2c(N)ncnc21 [SKF-97623]	0%	0%	0%	0%	0%	0%	12%	0%	0%	4%	0%
CCn1c(-c2ccccc2)nc2cnccc21 [SB-733416]	0%	32%	4%	0%	0%	7%	0%	0%	0%	56%	0%
O=C(Nc1n[nH]c2nc(-c3ccco3)c(Br)cc12)C1CCN(Cc2ccccc2)C1.O=C(O)[C@H](O)[C@@H](O)C(=O)O (stereo not drawn) [SB-742034]	9%	0%	12%	0%	56%	0%	35%	13%	15%	7%	20%
Cc1c(Cn2c3ccccc3n3c(=O)cc(N4CCOCC4)nc23)cccc1C(F)(F)F [GSK2306394]	0%	13%	6%	0%	7%	1%	0%	22%	0%	17%	0%
COc1ccc(CSc2nnc(-c3ccc4nccn4c3)o2)cc1C(F)(F)F	8%	0%	0%	14%	92.3%	0%	0%	4%	21%	0%	3%
Cn1cncc1-c1cc2c(Nc3ccc(OCc4ccccc4)cc3)ncnc2cn1 [GW281179]	0%	15%	19%	4%	27%	43%	20%	0%	0%	52%	0%
CN1c2ccc(-c3ccc(C(N)=O)cc3)cc2-c2[nH]ncc2S1(=O)=O	0%	0%	0%	0%	0%	5%	5%	0%	4%	38%	0%
